# Most compounds without a hit are left out; they make up all but 5.9% or so of the library.
# rTrxR1 inhibitor: rat TrxR1 inhibition | recombinant rTrxR1, NADPH fluorescence consumption, selenite substrate | Potency, µM (doses to about 114 µM), usual class: inhibitors | 1% of 390,000 active | O89049; also: nearly all actives have a fitted effect of over 65% in size
#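 Rat TrxR1 (90 nM in the dispensed reagent) was pre-reduced with 400 uM NADPH for 5 min at room temperature, then incubated with compound for 15 min. After 400 uM selenite was added, NADPH fluorescence (Ex 340/Em 450 nm) was followed for 8 min.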
# TrxR1 substrate: substrates of rat thioredoxin reductase 1. purified TrxR1 substrate turnover, NADPH consumption readout. AID 588456. 0.01% of 390,000 active. Potency, µM (titrated, usually from 114 µM). O89049; also: nearly all actives have a fitted effect of over 50% in size
#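 Rat TrxR1, dispensed at 90 nM, was prereduced with 400 uM NADPH (final) for 5 min at ~22 deg C, then incubated with compound 15 min before 400 uM selenite. A first-read NADPH fluorescence drop versus no-compound background flagged substrates.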
# RORgamma inh: inhibitors of mouse ROR gamma transcriptional activity; P51450; Potency, µM (top dose mostly 53.6 µM), hits mostly inhibitors; Drosophila S2 Gal4-RORgamma UAS-luciferase reporter, 20 h; AID 2551; 5.4% of 310,000 active; also: nearly all actives have a fitted effect of over 60% in size
# Target sequence (P51450 whole entry, looked up, the tested form may be a part): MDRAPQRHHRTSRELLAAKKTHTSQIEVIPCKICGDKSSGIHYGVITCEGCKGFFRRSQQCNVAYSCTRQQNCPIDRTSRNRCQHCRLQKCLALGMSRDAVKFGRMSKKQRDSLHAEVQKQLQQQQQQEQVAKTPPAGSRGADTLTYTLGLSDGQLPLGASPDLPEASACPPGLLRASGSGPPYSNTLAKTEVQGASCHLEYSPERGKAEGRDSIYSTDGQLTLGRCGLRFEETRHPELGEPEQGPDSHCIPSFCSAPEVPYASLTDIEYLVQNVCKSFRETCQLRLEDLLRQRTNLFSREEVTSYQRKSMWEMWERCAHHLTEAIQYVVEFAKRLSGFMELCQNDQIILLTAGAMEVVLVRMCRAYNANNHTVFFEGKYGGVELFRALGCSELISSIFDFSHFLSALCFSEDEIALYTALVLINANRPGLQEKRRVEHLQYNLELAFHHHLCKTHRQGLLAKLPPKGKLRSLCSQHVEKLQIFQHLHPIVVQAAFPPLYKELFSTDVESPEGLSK
#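 In this cell-based reporter format, copper sulfate (700 uM final) drives Gal4–ROR gamma fusion expression from a metallothionein promoter in Drosophila Schneider cells; compounds preincubated 1 hr, reporter read after 20 hr at ambient temperature.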
# VP16 counter: inhibits Gal4-VP16 luciferase reporter, ROR gamma counter-screen; Drosophila S2 Gal4-VP16 UAS-luciferase, luminescence, 20 h; Potency, µM (titrated, usually from 53.6 µM), actives largely listed as inhibitors; 3.5% of 310,000 active; AID 2546;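 also: Gal4-VP16 expression switched on by copper sulfate through the metallothionein promoter; nearly all actives have a fitted effect of over 50% in size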
# FBPA coupling cs: inhibits coupling enzyme system, counter-screen for aldolase hits | coupling enzyme system counterscreen, AmpLite Red fluorescence | activity change, negative = inhibition, % at 58.2 µM, hits read low | 0.67% of 290,000 active | AID 2472; in the data active = activity change below about -30%
#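 Compounds tested against the coupling enzymes alone at 57.5 uM final; readout was AmpLite Red fluorescence (525/598 nm) after 20 min at RT.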
# GALK inh: galactokinase (human) inhibition | Purified GALK, Kinase-Glo residual ATP luminescence | 0.007% of 270,000 active | Potency, µM (highest dose often 57.5 µM), usual class: inhibitors
#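 Kinase-Glo Plus luminescence measured ATP left after a 1 h room-temperature reaction. The reaction used 5 nM GALK, 100 uM galactose and 35 uM ATP at pH 8.0 (20 mM HEPES, 5 mM MgCl2, 60 mM NaCl, 1 mM DTT, 0.01% BSA).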
# Numbers stand for hits; - = inactive; ? = inconclusive; . = no result shown; [ ] = remark or other dose. Unless noted, calls follow the shape of the dose curve; as a rule, active = well fitted curve in the direction sought with a large enough effect; inconclusive = small, poorly fitted or top-dose-only effect, or another doubt; inactive = no such curve, though single readings can be large; an effect the other way counts as inactive or inconclusive.
SMILES,rTrxR1 inhibitor,TrxR1 substrate,RORgamma inh,VP16 counter,FBPA coupling cs,GALK inh
CC(C)(C)c1ccc(C(=O)NC(=S)NCC2CCCO2)cc1 (stereo not drawn),-,-,2.2µM,5.6µM,-,-
CCOC(=O)N1CCC(N(CCN(C)C)C(=S)Nc2ccc(Oc3ccccc3)cc2)CC1,-,-,11µM,-,-,-
COc1cccc([C@@H]2Oc3ccc(Br)cc3C(=O)[C@H]2OC(=O)Nc2cc(OC)c(OC)c(OC)c2)c1,.,.,?,-,-,.
COCCCNC(=S)NCCNc1nc2cc(C)cc(C)c2cc1C#N,-,-,8.9µM,?,-,-
Cc1ccc(Nc2cc(C)nc(N3CCOCC3)n2)c(C)c1,-,-,-,-,-,-
Cc1ccccc1C(=O)NCc1nnc(SCC(=O)N2c3ccccc3Sc3ccccc32)n1C,-,-,?,-,-,-
CC(C)N1CC(COc2ccccc2Cl)OC1=O (stereo not drawn),-,-,.,.,.,.
CC(C)c1ccc(C(N)=S)cc1,-,-,4µM,18µM,-,-
N/C(=N/O)c1nc(N2CCCCC2)nc(N2CCCCC2)n1,-,-,8.9µM,?,-,-
COc1cc(CCCN2C(=S)NC[C@@H]2CC2CCCCC2)cc(OC)c1OC,-,-,4µM,?,-,-
N/C(=N/O)c1nc(N2CCCC2)nc(N(c2ccccc2)c2ccccc2)n1,-,-,8.9µM,-[0.365 µM],-,-
S=c1[nH]c2ccc(Cl)cc2[nH]1,-,-,-,-,-,-
CC(=O)c1c(C)[nH]c(C(=O)OCCOc2ccccc2)c1C,-,-,11.2µM,8.91µM,-,-
Cc1ccc(S(=O)(=O)NCC(=O)N(CCc2ccccc2)CC(=O)NCc2ccco2)cc1,22.4µM,-,-[10 µM],-,-,-
Cc1ccccc1CS(=O)(=O)Cc1ccc(C(=O)NCC2CCCO2)o1 (stereo not drawn),-,-,-,-,-,-
COc1cc(C(=O)NC(=S)Nc2cccc3nc(C)ccc23)cc(OC)c1OC,-,-,-,-,-,-
Cc1ccc(Cl)cc1NC(=S)N1CCCCCC1,-,-,10µM,?,.,-
COC(=O)Nc1nc(-c2ccccc2)c(C(=O)c2ccc(Cl)cc2)s1,-,-,-,-,-,-
Cc1ccc(CSc2ncc(Cl)c(C(=O)NCc3ccccc3)n2)cc1,-,-,.,.,.,.
CCOC(=O)C1(Cc2ccccc2)CCN(Cc2ccon2)CC1,-,-,-,-,-,-
Cc1ccc(NC(=O)Nc2nnc(-c3ccccc3)o2)cc1,-,-,-,-,-,-
O=C(Nc1nnc(C2CC2)o1)c1ccc(S(=O)(=O)N2CCCc3ccccc32)cc1,-,-,0.32µM,0.71µM,-,-
O=C(O)c1cccc(NC(=S)NC(=O)c2ccc(-c3ccccc3)cc2)c1,-,-,-,-,-,-
N#Cc1cnn2c(-c3ccccc3)ccnc12,-,-,-,-,-,-
COc1ccccc1OCC(=O)Nc1cc(Cl)ccc1Oc1ccccc1,-,-,?,-,-,-
SMILES,rTrxR1 inhibitor,TrxR1 substrate,RORgamma inh,VP16 counter,FBPA coupling cs,GALK inh
CN(C)C(=O)c1ccc(NC(=O)c2cc(-c3ccco3)nc3ccccc23)cc1,40µM,-,-,-,.,-
CCOc1ccc(CN(CC)C(=O)c2ccc3c(c2)[nH]c(=O)c(=O)n3CC)cc1OC,-,-,-,-,-,-
Cc1ccc(NC(=S)Nc2ccc(S(=O)(=O)Nc3ncccn3)cc2)c(C)c1,-,-,13µM,-,-,-
CC(C)c1ccc(/C=N/NC(=O)c2ccccc2Cl)cc1,-,-,?,-,-,-
Cc1cccc(-n2c(SCC(=O)Nc3ccc4c(c3)OCO4)nnc2-c2ccoc2C)c1,-,-,2µM,?,-,-
O=C(Nc1nc(=O)c2ccccc2s1)c1ccc(F)cc1,-,-,7.1µM,2.8µM,-,-
O=S(=O)(c1ccc(Cl)c(NC(=S)Nc2ccccc2N2CCOCC2)c1)N1CCOCC1,?,-,?,-,-,-
CCn1c(C)cs/c1=N\C(=S)Nc1ccccc1C,-,-,2.2µM,5.6µM,-,-
O=C1N/C(=C/c2ccc(N3CCOCC3)cc2)C(=O)N1Cc1ccc(F)cc1,-,-,-,-,-,-
Cc1ccsc1/C=N/NC(=O)c1ccc(Cn2cc(Br)cn2)o1,-,-,12.6µM,?,-,.
Cc1ccc(N=Nc2ccc(O)c3ncccc23)cc1C,-,-,0.14µM,0.5µM,-,-
CCCCc1ccc(NC(=S)N2CCN(C(=O)OCC)CC2)cc1,-,-,1.26µM,?,-,-
O=C(NC(=S)Nc1nc2ccccc2s1)c1cccs1,-,-,?,?,-,-
CC(=O)c1cccc(NC(=S)NC(=O)CC(C)(C)C)c1,?,-,13µM,?,-,-
Cc1nc(-c2ccccc2)cc(=O)[nH]1,-,-,-,-,-,-
COc1ccc(OC)c(N/C=C/C(=O)c2ccccc2)c1,-,-,4.5µM,5µM,-,-
CCN(CC)CC(C)(C)C(=O)/C=C/c1ccc(/C=C/C(=O)C(C)(C)CN(CC)CC)cc1,2µM,-,.,.,.,.
COc1ccc(OC)c(NC(=O)Nc2cccc(OCc3cc(=O)n4cc(C)ccc4n3)c2)c1,-,-,.,.,.,.
COc1ccc(NC(=S)NC(=O)CC(C)C)c(OC)c1,-,-,?,?,-,-
COC(=O)c1c(NC(=S)Nc2ccccc2Cl)sc(C)c1C,-,-,2.8µM,6.3µM,-,-
Clc1ccc(Sc2cc(Cl)c(-c3ccccc3)nn2)cc1,-,-,?,?,-,-
CC(=O)Oc1ccccc1C(=O)N(C1CCCCC1)C1CCCCC1,-,-,?,-,-,-
NC(=O)N/N=C/c1sc(N2CCCCC2)nc1-c1cccs1,-,-,.,.,.,.
Cc1nc(NC(N)=S)sc1C(=O)Nc1ccccc1,-,-,11µM,-,-,-
CCn1cc(C(=O)O)c(=O)c2cnc(N3CCN(C(=S)NC(=O)c4ccc(F)c(F)c4)CC3)nc21,-,-,2.51µM,?,-,-
CC(C(=O)O)c1ccc(N2Cc3ccccc3C2=O)cc1 (stereo not drawn),-,-,1.8µM,4µM,-,-
O=C(NNc1ccccc1C(F)(F)F)c1sccc1Br,-,-,-,-,-,-
O=C(Nc1ccc(NC(=O)c2ccco2)cc1)c1ccc2c(c1)OCO2,-,-,22µM,?,-,-
